“And” between values parts separate entries of the source, which are not always exact repeats. Equal values may be shown once. The source made the active and inactive calls.

Results on four molecules are retold here after PubChem BioAssay.

Assay [1] is described as follows: small molecules captured by biotinylated probe aFSTL3 – biochemical, small-molecule microarray, fluorescence 635/667, stem cell growth factor project, primary screen (AID 1064).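 Further: measures binding of the biotinylated anti-FSTL3 antibody to printed compounds.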 Conditions: higher = more signal.
A short description of assay [2]: binders from COS7 lysate, DM2A8 probe, primary screen, torsin A project, cell lysate, small-molecule microarray, fluorescence 635/667 (AID 1065). The note with it: higher = more signal, COS7 lysate expressing mutant human TOR1A.
The nature of assay [3]: small molecules captured by biotinylated probe aFGF2 – biochemical, small-molecule microarray, fluorescence 635/667, stem cell growth factor project, primary screen (AID 1067).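 Further: measures binding of biotinylated aFGF2 protein to printed compounds on slides; z-score merges feature fluorescence and signal-to-noise across triplicate slides.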 Conditions: higher = more signal.
A short description of assay [4]: small molecules captured by biotinylated probe aFGF10 – biochemical, small-molecule microarray, fluorescence 635/667, stem cell growth factor project, primary screen (AID 1071).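 Further: score merges 667 nm spot intensity and signal to noise from triplicate slides.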 Conditions: higher = more signal.
The target of assay [5] is Neurogenic locus notch homolog protein 2 (Homo sapiens) (UniProt Q04721). Kind of assay: small molecules binding Notch2 protein – biochemical, small-molecule microarray, 635 nm fluorescence, stem cell growth factors, primary screen (AID 1073). The note with it: higher = more signal.
In assay [6] the target is Pro-neuregulin-1, membrane-bound isoform (Homo sapiens) (UniProt Q02297). Kind of assay: small molecules binding neuregulin-1 protein – biochemical, small-molecule microarray, fluorescence 635/667, psychiatric disease protein project, primary screen (AID 1075).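 Further: score combines 667 nm spot fluorescence with signal to noise.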 The note with it: NRG1 binding, 635 nm fluorescence, higher = more signal.
Assay [7] deals with Neuregulin-1 EGF-like domain. Kind of assay: small molecules binding NRG1 EGF domain – biochemical, small-molecule microarray, 635 nm fluorescence, primary screen (AID 1081).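 Further: binding of the protein to compounds printed on small-molecule microarray slides.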 The note with it: higher = more signal.
Assay [8] is described as follows: FRG1 expression reporter modulators in myotubes – cell-based, C2C12 myotubes, firefly/Renilla luciferase, luminescence, FRG1 inhibition for FSHD, primary screen (AID 1084). The note with it: FRG1 promoter luciferase, higher = more signal, called active from +8 up or from −8 down.
A short description of assay [9]: small molecules captured by biotinylated probe aFST – biochemical, small-molecule microarray, fluorescence 635/667, stem cell growth factor project, primary screen (AID 1086).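 Further: score merges 667 nm fluorescence with signal-to-noise of each printed compound spot.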 The note with it: higher = more signal.
Assay [10] is described as follows: binders of probe aHhip on microarray, primary screen, stem cell growth factor project, biochemical, small-molecule microarray, fluorescence 635/667 (AID 1087).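 Further: score merges spot fluorescence at 667nm with spot signal to noise ratio.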 Conditions: higher = more signal.
Assay [11] deals with PRMT1 (protein arginine N-methyltransferase 1). In words: small molecules binding arginine methyltransferase PRMT1 – biochemical, small-molecule microarray, 635 nm fluorescence, primary screen (AID 1088).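 Further: binding of Prmt1 protein to compounds spotted on small-molecule microarray slides.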 Conditions: higher = more signal.
A short description of assay [12]: growth effects on S. cerevisiae YJM789 – YJM789 clinical isolate, OD600, 24 h, basal, primary screen (AID 1089).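 Further: growth of clinical yeast isolate S. cerevisiae YJM 789 seeded 1000 cells per well; test concentration not given here.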 The note with it: higher = more signal, called active from +8 up or from −8 down.
The nature of assay [13]: S. pombe growth modifiers, basal conditions – strain 972, OD600, 24 h, no modulator, primary screen (AID 1090).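 Further: basal condition with compound alone and no growth modifier present; test concentration not given here.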 Conditions: S. pombe 972 growth, higher = more signal, called active from +8 up or from −8 down.
Assay [14] in a line: budding yeast growth modifiers under rapamycin – strain BY4716, OD600, 96 h, primary screen (AID 1091). Further: test concentration not given here. The note with it: S. cerevisiae BY4716 + rapamycin, higher = more signal, called active from +8 up or from −8 down.
The target in assay [15] is Torsin-1A-interacting protein 2 (Homo sapiens) (UniProt Q8NFQ8). In words: small molecules binding lysate-expressed LULL1 – cell lysate, human LULL1 lysate, 635/667 nm fluorescence, primary screen (AID 1092).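 Further: probe is lysate of COS7 cells overexpressing human LULL1; score merges per-feature 667 nm fluorescence with signal-to-noise.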 The note with it: small-molecule microarray, hLULL1 lysate binding, 635 nm fluorescence; higher = more signal.
Assay [16] is described as follows: optical density change of DRC41 E. coli – strain DRC41, OD650, 24 h, E. coli filamentation project, primary screen (AID 1093).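 Further: MC1000 strain lacking acrAB efflux and sulA so SOS filamentation is blocked; test concentration not given here.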 The note with it: E. coli DRC41 growth, higher = more signal, called active from +8 up or from −8 down.
Assay [17] in a line: probe aLefty2 binding to arrayed compounds – biochemical, biotinylated probe, 635/667 nm fluorescence, primary screen (AID 1094).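 Further: score merges spot fluorescence near 667 nm with spot signal-to-noise ratio.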 The note with it: small-molecule microarray, higher = more signal.
In assay [18] the test system is Noggin (protein binding on small-molecule microarray). Kind of assay: small molecules binding Noggin protein – biochemical, 635/667 nm fluorescence, primary screen (AID 1095).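 Further: score merges 667 nm feature fluorescence with signal to noise over triplicate slides.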 The note with it: 635 nm fluorescence, higher = more signal.
The target of assay [19] is Neurogenic locus notch homolog protein 3 (Homo sapiens) (UniProt Q9UM47). In words: small molecules binding NOTCH3 protein – biochemical, 635/667 nm fluorescence, primary screen (AID 1096). Conditions: small-molecule microarray, 635 nm fluorescence, higher = more signal.
A short description of assay [20]: probe aEGFR binding to arrayed compounds – biochemical, biotinylated probe, 635/667 nm fluorescence, primary screen (AID 1097).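 Further: probe is a biotinylated anti-EGFR antibody binding compounds printed on slides; score combines fluorescence near 667 nm and signal to noise of each spot.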 Conditions: small-molecule microarray, higher = more signal.

Chain of Torsin-1A-interacting protein 2 (Homo sapiens) (Q8NFQ8 whole entry, looked up): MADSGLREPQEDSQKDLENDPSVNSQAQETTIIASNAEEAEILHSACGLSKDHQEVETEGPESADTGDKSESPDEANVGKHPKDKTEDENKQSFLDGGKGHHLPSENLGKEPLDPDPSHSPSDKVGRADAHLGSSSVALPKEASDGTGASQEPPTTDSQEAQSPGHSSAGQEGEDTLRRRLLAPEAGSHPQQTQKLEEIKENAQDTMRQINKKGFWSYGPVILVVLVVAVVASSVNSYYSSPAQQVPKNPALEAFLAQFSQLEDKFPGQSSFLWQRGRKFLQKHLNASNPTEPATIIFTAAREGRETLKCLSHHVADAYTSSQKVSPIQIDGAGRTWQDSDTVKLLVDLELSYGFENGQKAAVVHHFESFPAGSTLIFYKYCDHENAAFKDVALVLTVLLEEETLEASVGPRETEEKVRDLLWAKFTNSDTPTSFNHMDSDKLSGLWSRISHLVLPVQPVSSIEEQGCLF
Chain of Neurogenic locus notch homolog protein 3 (Homo sapiens) (Q9UM47 whole entry, looked up): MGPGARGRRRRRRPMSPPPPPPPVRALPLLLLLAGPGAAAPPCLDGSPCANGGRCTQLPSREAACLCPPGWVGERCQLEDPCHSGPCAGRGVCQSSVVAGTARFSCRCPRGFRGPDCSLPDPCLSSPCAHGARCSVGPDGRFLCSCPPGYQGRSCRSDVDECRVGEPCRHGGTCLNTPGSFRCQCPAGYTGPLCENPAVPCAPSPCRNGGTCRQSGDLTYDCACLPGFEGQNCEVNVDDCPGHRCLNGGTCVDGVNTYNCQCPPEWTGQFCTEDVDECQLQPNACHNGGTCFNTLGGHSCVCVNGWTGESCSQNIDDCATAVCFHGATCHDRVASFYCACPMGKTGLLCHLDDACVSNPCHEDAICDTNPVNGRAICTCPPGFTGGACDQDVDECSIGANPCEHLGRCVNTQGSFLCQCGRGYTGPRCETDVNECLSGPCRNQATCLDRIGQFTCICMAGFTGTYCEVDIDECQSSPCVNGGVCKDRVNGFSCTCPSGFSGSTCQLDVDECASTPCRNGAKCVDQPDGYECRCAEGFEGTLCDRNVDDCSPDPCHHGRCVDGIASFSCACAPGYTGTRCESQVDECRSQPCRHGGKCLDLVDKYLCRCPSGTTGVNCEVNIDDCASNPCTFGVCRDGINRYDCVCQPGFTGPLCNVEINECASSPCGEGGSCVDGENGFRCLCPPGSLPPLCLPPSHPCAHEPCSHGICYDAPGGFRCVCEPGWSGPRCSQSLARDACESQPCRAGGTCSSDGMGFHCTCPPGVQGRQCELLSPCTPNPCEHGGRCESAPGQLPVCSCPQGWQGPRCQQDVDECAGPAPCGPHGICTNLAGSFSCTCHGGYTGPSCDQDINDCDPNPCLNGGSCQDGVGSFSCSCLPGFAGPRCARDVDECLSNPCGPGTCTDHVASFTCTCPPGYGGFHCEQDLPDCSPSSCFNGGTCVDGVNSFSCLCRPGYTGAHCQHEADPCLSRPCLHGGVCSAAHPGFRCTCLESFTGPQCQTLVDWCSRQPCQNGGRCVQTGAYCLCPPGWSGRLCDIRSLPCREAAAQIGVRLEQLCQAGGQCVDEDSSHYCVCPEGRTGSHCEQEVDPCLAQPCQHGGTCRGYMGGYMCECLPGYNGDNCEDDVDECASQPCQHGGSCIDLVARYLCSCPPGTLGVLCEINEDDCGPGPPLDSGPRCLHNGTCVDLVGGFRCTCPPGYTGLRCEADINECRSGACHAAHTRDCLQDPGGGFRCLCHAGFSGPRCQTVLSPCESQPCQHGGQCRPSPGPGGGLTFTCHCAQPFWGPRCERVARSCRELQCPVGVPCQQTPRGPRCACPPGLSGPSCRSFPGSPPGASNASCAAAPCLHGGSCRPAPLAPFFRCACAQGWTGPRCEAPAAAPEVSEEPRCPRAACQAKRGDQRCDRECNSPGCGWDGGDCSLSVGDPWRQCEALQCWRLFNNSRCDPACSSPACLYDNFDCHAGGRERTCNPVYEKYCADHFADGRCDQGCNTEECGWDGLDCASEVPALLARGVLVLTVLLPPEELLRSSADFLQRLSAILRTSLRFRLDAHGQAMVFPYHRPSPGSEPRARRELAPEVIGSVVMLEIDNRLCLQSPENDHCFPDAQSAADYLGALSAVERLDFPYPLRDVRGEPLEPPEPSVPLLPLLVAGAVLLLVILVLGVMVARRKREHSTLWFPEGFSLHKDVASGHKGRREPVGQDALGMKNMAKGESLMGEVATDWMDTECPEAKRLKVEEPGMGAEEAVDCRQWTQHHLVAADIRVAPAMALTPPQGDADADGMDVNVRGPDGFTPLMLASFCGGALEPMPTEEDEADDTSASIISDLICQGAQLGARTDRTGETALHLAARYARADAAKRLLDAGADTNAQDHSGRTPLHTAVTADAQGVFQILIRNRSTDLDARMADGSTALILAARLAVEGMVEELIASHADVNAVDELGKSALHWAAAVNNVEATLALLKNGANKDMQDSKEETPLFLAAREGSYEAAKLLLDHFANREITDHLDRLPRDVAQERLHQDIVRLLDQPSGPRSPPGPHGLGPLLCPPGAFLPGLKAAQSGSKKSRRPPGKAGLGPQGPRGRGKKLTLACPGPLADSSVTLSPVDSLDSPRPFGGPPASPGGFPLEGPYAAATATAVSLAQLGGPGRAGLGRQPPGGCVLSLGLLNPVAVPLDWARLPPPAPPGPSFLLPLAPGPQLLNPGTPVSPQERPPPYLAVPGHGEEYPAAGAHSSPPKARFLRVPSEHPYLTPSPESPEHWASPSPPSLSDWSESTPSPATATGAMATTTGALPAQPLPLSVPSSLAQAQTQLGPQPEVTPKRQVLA
Chain of Pro-neuregulin-1, membrane-bound isoform (Homo sapiens) (Q02297 whole entry, looked up, the tested form may be a part, canonical isoform): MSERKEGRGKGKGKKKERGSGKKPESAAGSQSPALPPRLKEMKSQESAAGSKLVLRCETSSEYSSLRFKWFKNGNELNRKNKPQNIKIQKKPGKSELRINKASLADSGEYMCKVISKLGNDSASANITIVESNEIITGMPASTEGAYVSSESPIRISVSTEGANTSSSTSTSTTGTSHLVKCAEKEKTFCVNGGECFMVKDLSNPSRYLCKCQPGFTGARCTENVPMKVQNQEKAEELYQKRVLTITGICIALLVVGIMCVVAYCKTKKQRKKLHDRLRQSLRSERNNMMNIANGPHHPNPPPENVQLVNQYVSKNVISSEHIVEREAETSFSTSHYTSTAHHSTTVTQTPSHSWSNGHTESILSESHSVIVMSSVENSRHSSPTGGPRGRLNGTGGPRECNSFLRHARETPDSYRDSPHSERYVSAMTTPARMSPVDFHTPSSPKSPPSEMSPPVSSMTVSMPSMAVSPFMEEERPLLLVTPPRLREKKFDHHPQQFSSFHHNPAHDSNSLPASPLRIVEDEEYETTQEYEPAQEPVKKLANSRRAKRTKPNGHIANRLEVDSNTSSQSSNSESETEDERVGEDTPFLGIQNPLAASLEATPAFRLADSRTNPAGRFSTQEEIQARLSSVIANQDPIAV

`C=CCN(C(=O)C1N(c2c(Cl)cccc2CO)C(=O)C2C(C(=O)O)C3C=CC21O3)c1ccc(OC)cc1` (stereo not given): the composite z-score was 0.778 and 0.859 in assay [1]; -1.57 and -1.33 in assay [2]; -0.119 and -0.252 in assay [3]; -0.653 and -1.76 in assay [4]; -1.09 and -1.92 in [5]; -0.515 and -0.497 in [6]. Also, the composite z-score in [7] is 0.507 and -0.579; in [9], -0.826 and -0.934; in [10] it was -0.283 and -0.517; in [11] it was -0.406 and -0.949; in assay [15] it was -0.51 and -1.41; in [17], -0.652 and -0.252. Also, the composite z-score was -1.05 and -1.85 in [18]; -0.306 and -0.737 in assay [19]; -0.327 and -0.236 in assay [20]. Also, the z-score in assay [8] was 1.48 (inactive) and -1.39 (inactive); in assay [12], 0.188 (inactive) and -1.76 (inactive); in assay [13], 0.0331 (inactive) and -1.23 (inactive); in assay [14], -0.362 (inactive) and -0.691 (inactive); in [16], 1.82 (inactive) and 2.06 (inactive).
As to `CCN1C(=O)[C@H]2[C@H]3[C@H](O)[C@H](O)CC(=NNC(=O)OCc4ccc(OC)cc4)[C@H]3CC[C@H]2C1=O`, the composite z-score is 2.2 in assay [1]; 0.349 in assay [2]; -0.0775 in [3]; 0.284 in [4]; -0.0863 in assay [5]; -0.116 in [6]. For the same molecule, the composite z-score in [7] was -0.222; in [9], 1.03; in assay [10], -0.0482; in assay [11] it was 0.0536; in assay [15], 0.677; in assay [17], 0.656. The values for the composite z-score in [18], in assay [19] and in assay [20] were -0.283, -0.143 and 0.0004, respectively. For the same molecule, the z-score in assay [8] is -0.0988 (inactive); in [12], 0.523 (inactive); in assay [13], -0.312 (inactive); in [14], 0.41 (inactive); in assay [16], -0.17 (inactive).
On to `COC(=O)c1c2oc(c1C(=O)OC)C(=O)N[C@@H](Cc1ccccc1)Cn1cc(nn1)C1(CCCCC1)NC(=O)N[C@H](CO)CC2`, for which the composite z-score in assay [1] is 0.345 and -0.428; in assay [2] it was -0.946 and -0.603; in [3], -0.0558 and -0.0752; in [4], 0.866 and 0.262; in assay [5], 0.395 and 0.428; in [6], 1.23 and 0.0012. Besides, the composite z-score in [7] is 1.31 and 0.747; in assay [9], 0.247 and 0.182; in [10], -0.0346 and -0.13; in [11], 1.43 and 0.951; in assay [15], 2.52 and 0.978; in assay [17] it was 0.558 and 0.72. The composite z-score in assay [18] is 1.57 and 0.416; in [19], 0.971 and 0.57; in assay [20] it was 0.0408 and -0.0697. For the same molecule, the z-score in assay [8] was -0.818 (inactive) and -1 (inactive); in [12] it was 0.168 (inactive) and 0.611 (inactive); in assay [13], -0.79 (inactive) and -0.186 (inactive); in assay [14] it was -0.427 (inactive) and -0.2 (inactive); in [16] it was 2.09 (inactive) and 1.21 (inactive).
On to `Cc1ccc(S(=O)(=O)OC[C@@H]2CN3[C@@H](CC[C@@H](C)[C@@H]3c3ccc(Br)cc3)C(=O)O2)cc1`, for which the composite z-score is -0.14 and -0.482 in assay [1]; 0.299 and 0.063 in [2]; -0.0502 and 0.0062 in assay [3]; 0.251 and 0.369 in [4]; 0.246 and 0.663 in assay [5]; 0.311 and 0.0379 in assay [6]. Besides, the composite z-score is 0.168 and 1.07 in assay [7]; 0.447 and 0.166 in assay [9]; 0.21 and 0.268 in assay [10]; 0.353 and 1.4 in assay [11]; 0.454 and 0.845 in assay [15]; -0.0389 and -0.205 in [17]. The composite z-score in assay [18] is 0.0884 and 0.47; in [19] it was -0.0776 and 0.686; in [20], 0.0519 and -0.0671. Moreover, the z-score was 0.472 (inactive) and -0.0959 (inactive) in assay [8]; -0.464 (inactive) and 0.544 (inactive) in assay [12]; -0.252 (inactive) and 0.102 (inactive) in assay [13]; -0.182 (inactive) and 0.777 (inactive) in [14]; 0.199 (inactive) and -0.206 (inactive) in assay [16].
